The values that follow come from PubChem BioAssay.

The subject of experiment [1] is Plasmodium falciparum Sir2 (PF13_0152, Sir2A). In words: pfSir2 binders on small-molecule microarrays, primary screen, biochemical, small-molecule microarray, 635 nm fluorescence (AID 1098).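 Note: score merges spot fluorescence intensity with its signal-to-noise ratio.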 The conditions noted are these: small-molecule microarray binding, fluorescence 635 nm; higher = more signal.
A short description of experiment [2]: small-molecule microarray binders of probe aDKK1, primary screen, biochemical, biotinylated probe, 635/667 nm fluorescence (AID 1099).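 Note: score merges 667nm spot fluorescence with signal to noise across triplicate slides.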 The following applies: higher = more signal; small-molecule microarray, probe aDKK1, fluorescence unless noted.
Experiment [3] is described as follows: small-molecule microarray binders of probe aCHRDL2, primary screen, biochemical, biotinylated probe, 635/667 nm fluorescence (AID 1100). The following applies: higher = more signal; small-molecule microarray, probe aCHRDL2, fluorescence unless noted.
Experiment [4] in a line: splicing luciferase reporter signal modulators, primary screen, spliceosome inhibition project, cell-based, HEK293, splice +/- reporter (AID 1101).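 Note: HEK293 cells carrying a splicing-competent luciferase reporter gene; test concentration not given here.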 The conditions noted are these: luminescence, 24 h; higher = more signal, called active from +8 up or from −8 down unless noted.
For experiment [5], the target named is Fibroblast growth factor 10 (Homo sapiens) (UniProt O15520). In words: FGF10 binders on small-molecule microarrays, primary screen, biochemical, small-molecule microarray, 635 nm fluorescence (AID 1102). The following applies: FGF10 binding, fluorescence 635 nm, higher = more signal.
Experiment [6] has as its system glycogen synthase kinase-3 (GSK3A per assay name; protocol says GSK3B). The experiment can be described thus: GSK3 binders on small-molecule microarrays, primary screen, biochemical, small-molecule microarray, 635 nm fluorescence, GSK3A (AID 1103). Note: the record names both GSK3A and GSK3B. The conditions noted are these: small-molecule microarray binding, fluorescence 635 nm; higher = more signal.
For experiment [7], the target named is Epidermal growth factor receptor (Homo sapiens) (UniProt P00533). In words: EGFR binders on small-molecule microarrays, primary screen, biochemical, small-molecule microarray, 635 nm fluorescence (AID 1104).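 Note: score merges 667 nm emission intensity with spot signal to noise over triplicate slides.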 The conditions noted are these: EGFR binding, higher = more signal.
Experiment [8] has as its target Follistatin-related protein 3 (Homo sapiens) (UniProt O95633). The experiment can be described thus: FSTL3 binders on small-molecule microarrays, primary screen, biochemical, small-molecule microarray, 635 nm fluorescence (AID 1105).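 Note: score merges emission near 667 nm and signal to noise per printed spot across three slides.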 The conditions noted are these: FSTL3 binding, higher = more signal.
In experiment [9] the target is Dickkopf-related protein 1 (Homo sapiens) (UniProt O94907). In words: DKK1 binders on small-molecule microarrays, primary screen, biochemical, small-molecule microarray, 635 nm fluorescence scan (AID 1106).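 Note: score merges emission near 667 nm with signal to noise over three replicate slides.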 The conditions noted are these: DKK1 binding, higher = more signal.
Experiment [10] has as its system Inhibin beta A chain (activin A). The experiment can be described thus: INHBA (activin A) binders on microarrays, primary screen, biochemical, small-molecule microarray, 635 nm fluorescence scan (AID 1107).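 Note: mouse activin A protein probed at 4.33 µg/mL on printed slides; score merges bound-protein fluorescence near 667 nm with spot signal-to-noise.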 The following applies: small-molecule microarray binding, higher = more signal.
In experiment [11] the test system is Human papillomavirus type 1a protein E7 (residues 44-93). In words: HPV1a E7 fragment binders on microarrays, primary screen, biochemical, small-molecule microarray, residues 44-93, 635 nm fluorescence (AID 1108).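 Note: E7 fragment applied at 1 µg/mL in TBST for 1 h at 4 C; score combines spot fluorescence with its signal to noise ratio.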 The following applies: small-molecule microarray binding, fluorescence 635 nm; higher = more signal.
A short description of experiment [12]: modulators of HCV replicon luciferase signal, primary screen, HCV replication inhibitor project, Huh7 cells, luciferase reporter (AID 1109).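 Note: huh7 hepatoma cells harbouring a luciferase neomycin HCV replicon reporter; luciferase luminescence as measure of HCV replicon replication; test concentration not given here.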 The conditions noted are these: 48 h, higher = more signal.
In experiment [13] the target is Left-right determination factor 2 (Homo sapiens) (UniProt O00292). The experiment can be described thus: LEFTY2 binders on small-molecule microarrays, primary screen, biochemical, small-molecule microarray, 635 nm fluorescence scan (AID 1110). The following applies: LEFTY2 binding, higher = more signal.
Experiment [14] concerns the target Calmodulin-1 (Homo sapiens) (UniProt P0DP23). The experiment can be described thus: CALM1 binders on microarrays, EGTA buffer, profiling panel, biochemical, small-molecule microarray, Cy5-labelled CALM1 (AID 1111).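 Note: labelled calmodulin applied in Tris saline Tween buffer holding calcium plus EGTA and DTT.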 The following applies: Cy5-CALM1 binding fluorescence, higher = more signal.
Experiment [15] has the same target. The experiment can be described thus: calcium-bound CALM1 binders on microarrays, profiling panel, artefact control for SMM control-protein annotation, biochemical, small-molecule microarray, Cy5-labelled CALM1, plus calcium (AID 1112).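 Note: score merges spot fluorescence with signal to noise from triplicate slides.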 The conditions noted are these: Cy5-CALM1 binding fluorescence, higher = more signal.
A short description of experiment [16]: small-molecule microarray binders of probe aWnt5a, primary screen, biochemical, biotinylated probe, 635/667 nm fluorescence (AID 1113).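 Note: score merges 667 nm fluorescence intensity with signal-to-noise per printed feature.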 The following applies: higher = more signal; small-molecule microarray, probe aWnt5a, fluorescence unless noted.
A short description of experiment [17]: small-molecule microarray binders of probe aShh, primary screen, biochemical, biotinylated probe, 635/667 nm fluorescence (AID 1114).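 Note: probe is biotin-labelled aShh protein from a stem cell growth factor screen; measures binding of labelled protein to compounds printed on the slide; score merges feature fluorescence at 667 nm with signal-to-noise.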 The following applies: higher = more signal; small-molecule microarray, probe aShh, fluorescence unless noted.
Experiment [18] can be described thus: small-molecule microarray binders of probe aNog, primary screen, biochemical, biotinylated probe, 635/667 nm fluorescence (AID 1115).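 Note: probe is biotinylated aNog protein used at 0.15 µg/mL for 1 h at 4 C; z-score combines 667 nm fluorescence of each spot with its signal to noise.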 The following applies: higher = more signal; small-molecule microarray, probe aNog, fluorescence unless noted.
For experiment [19], the target named is Torsin-1A-interacting protein 1 (Homo sapiens) (UniProt Q5JTV8). In words: LAP1 binders from COS7 cell lysate, primary screen, small-molecule microarray, 635/667 nm fluorescence (AID 1116). The conditions noted are these: COS7-hLAP1 lysate binding, 635 nm fluorescence, higher = more signal.
Experiment [20] has as its target Alpha-bungarotoxin (Bungarus multicinctus) (UniProt P60615). The experiment can be described thus: alpha-bungarotoxin binders on microarray, profiling panel, artefact control for SMM control protein annotation, biochemical, small-molecule microarray, Alexa647 label, 635/667 nm fluorescence (AID 1117). The conditions noted are these: alpha-BTX-A647 binding fluorescence, higher = more signal.

Calls of active or inactive are those of the source.

Sequence of Alpha-bungarotoxin (Bungarus multicinctus) (P60615 whole entry, looked up): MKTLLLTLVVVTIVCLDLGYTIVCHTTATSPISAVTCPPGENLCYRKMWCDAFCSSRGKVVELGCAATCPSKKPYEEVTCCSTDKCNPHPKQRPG
Sequence of Torsin-1A-interacting protein 1 (Homo sapiens) (Q5JTV8 whole entry, looked up): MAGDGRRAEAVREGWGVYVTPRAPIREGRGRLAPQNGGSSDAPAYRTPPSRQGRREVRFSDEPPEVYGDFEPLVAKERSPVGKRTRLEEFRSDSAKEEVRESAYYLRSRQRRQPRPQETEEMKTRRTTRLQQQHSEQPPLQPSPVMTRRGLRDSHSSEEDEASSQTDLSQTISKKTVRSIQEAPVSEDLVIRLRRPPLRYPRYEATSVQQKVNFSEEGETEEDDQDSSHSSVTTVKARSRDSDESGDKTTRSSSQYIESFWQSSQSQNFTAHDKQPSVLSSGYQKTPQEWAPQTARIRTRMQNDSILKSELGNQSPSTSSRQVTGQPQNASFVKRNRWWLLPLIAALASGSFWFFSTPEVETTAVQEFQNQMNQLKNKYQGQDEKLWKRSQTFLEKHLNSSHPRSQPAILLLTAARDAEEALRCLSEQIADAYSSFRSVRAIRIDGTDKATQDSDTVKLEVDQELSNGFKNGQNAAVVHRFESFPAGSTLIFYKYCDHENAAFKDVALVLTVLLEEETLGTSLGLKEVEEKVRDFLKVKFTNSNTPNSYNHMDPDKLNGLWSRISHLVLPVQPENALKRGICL
Sequence of Epidermal growth factor receptor (Homo sapiens) (P00533 whole entry, looked up): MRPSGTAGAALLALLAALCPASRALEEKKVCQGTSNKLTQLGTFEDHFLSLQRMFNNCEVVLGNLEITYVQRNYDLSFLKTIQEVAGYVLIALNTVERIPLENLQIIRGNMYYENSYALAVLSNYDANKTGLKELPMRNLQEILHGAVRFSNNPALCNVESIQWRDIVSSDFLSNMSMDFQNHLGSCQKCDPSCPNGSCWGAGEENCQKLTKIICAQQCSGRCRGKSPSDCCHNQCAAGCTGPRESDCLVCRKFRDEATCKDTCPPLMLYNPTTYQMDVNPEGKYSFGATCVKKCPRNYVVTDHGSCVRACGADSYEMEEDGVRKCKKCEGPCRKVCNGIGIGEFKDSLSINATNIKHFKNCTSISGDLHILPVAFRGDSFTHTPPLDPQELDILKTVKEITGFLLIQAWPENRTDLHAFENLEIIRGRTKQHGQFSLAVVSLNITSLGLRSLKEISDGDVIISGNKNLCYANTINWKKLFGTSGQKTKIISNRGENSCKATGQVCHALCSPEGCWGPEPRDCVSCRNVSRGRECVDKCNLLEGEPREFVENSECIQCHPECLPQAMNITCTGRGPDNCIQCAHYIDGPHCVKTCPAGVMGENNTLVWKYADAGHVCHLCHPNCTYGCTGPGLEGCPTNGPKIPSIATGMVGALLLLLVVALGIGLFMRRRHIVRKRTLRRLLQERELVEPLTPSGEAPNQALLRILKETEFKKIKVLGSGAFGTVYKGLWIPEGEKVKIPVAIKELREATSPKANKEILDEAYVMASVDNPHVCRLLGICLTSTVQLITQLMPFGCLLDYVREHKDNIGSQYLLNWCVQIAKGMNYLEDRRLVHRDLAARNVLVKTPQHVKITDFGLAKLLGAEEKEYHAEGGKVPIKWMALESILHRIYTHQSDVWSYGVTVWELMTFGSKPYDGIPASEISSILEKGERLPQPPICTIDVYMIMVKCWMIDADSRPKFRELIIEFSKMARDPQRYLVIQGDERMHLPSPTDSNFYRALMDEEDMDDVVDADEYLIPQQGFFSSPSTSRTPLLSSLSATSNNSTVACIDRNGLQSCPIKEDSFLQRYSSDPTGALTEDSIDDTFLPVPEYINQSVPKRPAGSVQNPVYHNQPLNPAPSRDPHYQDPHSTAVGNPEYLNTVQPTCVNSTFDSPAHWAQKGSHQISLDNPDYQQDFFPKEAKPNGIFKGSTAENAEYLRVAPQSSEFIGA
Sequence of Fibroblast growth factor 10 (Homo sapiens) (O15520 whole entry, looked up): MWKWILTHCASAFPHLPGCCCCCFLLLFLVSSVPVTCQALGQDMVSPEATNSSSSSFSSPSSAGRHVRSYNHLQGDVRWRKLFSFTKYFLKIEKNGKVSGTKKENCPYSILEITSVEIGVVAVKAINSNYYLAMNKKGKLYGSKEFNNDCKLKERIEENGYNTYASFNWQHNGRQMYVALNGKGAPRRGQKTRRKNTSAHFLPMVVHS
Sequence of Left-right determination factor 2 (Homo sapiens) (O00292 whole entry, looked up): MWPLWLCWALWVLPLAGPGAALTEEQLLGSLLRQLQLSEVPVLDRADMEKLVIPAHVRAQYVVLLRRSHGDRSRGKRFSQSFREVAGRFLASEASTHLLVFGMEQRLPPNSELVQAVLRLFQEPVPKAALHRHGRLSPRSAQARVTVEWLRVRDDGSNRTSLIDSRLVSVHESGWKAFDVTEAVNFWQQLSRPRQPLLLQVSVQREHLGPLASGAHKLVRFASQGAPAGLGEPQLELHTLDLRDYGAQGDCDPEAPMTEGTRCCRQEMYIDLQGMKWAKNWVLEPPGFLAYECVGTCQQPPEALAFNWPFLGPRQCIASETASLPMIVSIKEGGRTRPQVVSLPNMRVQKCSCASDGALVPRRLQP
Sequence of Dickkopf-related protein 1 (Homo sapiens) (O94907 whole entry, looked up): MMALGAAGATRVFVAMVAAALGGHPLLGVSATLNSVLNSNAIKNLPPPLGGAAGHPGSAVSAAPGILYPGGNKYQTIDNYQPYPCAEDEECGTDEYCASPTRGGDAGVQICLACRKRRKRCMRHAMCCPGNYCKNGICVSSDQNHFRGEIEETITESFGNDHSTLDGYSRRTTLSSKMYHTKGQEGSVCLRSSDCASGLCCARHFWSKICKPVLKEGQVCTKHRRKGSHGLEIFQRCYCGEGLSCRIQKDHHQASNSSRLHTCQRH
Sequence of Follistatin-related protein 3 (Homo sapiens) (O95633 whole entry, looked up): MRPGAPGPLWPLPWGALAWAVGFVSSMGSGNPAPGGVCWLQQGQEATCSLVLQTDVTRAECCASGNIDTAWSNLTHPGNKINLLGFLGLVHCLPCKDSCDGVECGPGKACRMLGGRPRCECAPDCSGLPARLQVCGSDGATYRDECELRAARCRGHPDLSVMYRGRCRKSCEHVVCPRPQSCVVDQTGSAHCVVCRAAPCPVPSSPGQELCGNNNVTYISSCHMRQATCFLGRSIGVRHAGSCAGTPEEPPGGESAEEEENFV

On to `OCc1ccc(C2=CC(C3CC3)N(Cc3sc4ccccc4c3Cl)CC2)cc1` (stereo unspecified), for which the composite z-score stood at 1 in experiment [1]; 0.0931 in [2]; 0.274 in experiment [3]; 0.458 in experiment [5]; 0.979 in experiment [6]; 0.417 in [7]. Further, the composite z-score in experiment [8] was 0.48; in [9], 0.8; in experiment [10], 1.04; in experiment [11], 0.794; in [13], 0.401; in [14], 0.0976. Moreover, the composite z-score was -0.481 in experiment [15]; -0.103 in experiment [16]; -0.0146 in experiment [17]; -0.0662 in experiment [18]; 0.781 in experiment [19]; 1.44 in [20]. Moreover, the values for the z-score in experiment [4] and in experiment [12] were -0.747 (inactive) and -1.68, respectively.
For `CCOC(=O)[C@H]1CC=C2C(=O)Oc3ccc(Br)cc3[C@@H]21`, the composite z-score in [1] was 1.07; in [2] it was -0.0951; in [3] it was 0.667; in [5], -0.79; in experiment [6] it was 0.254; in experiment [7], -1.34. Besides, the composite z-score was -1.51 in experiment [8]; -1.48 in experiment [9]; -1.85 in experiment [10]; 0.891 in experiment [11]; -1.91 in experiment [13]; 1.27 in [14]. The composite z-score in [15] is 0.0172; in experiment [16] it was -0.0118; in [17], 0.151; in experiment [18], 0.884; in experiment [19] it was 0.501; in experiment [20] it was 1.65. For the same compound, the z-score in experiment [4] was 0.123 (inactive); in [12], -3.69.
As to `C[C@H]1O[C@H]2C3=C(C(=O)[C@@H]4O[C@@H]4[C@@H]3O)[C@@H]1[C@@H]1[C@@H](C)OC=C3[C@@H](O)[C@H]4O[C@H]4C(=O)[C@]312`, the composite z-score in experiment [1] was -0.373; in experiment [2], -0.416; in experiment [3] it was -0.399; in experiment [5], -0.131; in [6], -0.572; in experiment [7], -0.132. Besides, the composite z-score was -0.727 in [8]; 0.133 in experiment [9]; 0.38 in experiment [10]; -1.18 in experiment [11]; -0.107 in [13]; -0.806 in [14]. For the same compound, the composite z-score in [15] is -0.447; in experiment [16], -0.125; in experiment [17], -0.0553; in experiment [18] it was -0.252; in experiment [19], -0.404; in experiment [20] it was 0.411. In addition, the results for the z-score in [4] and in experiment [12] were -1.89 (inactive) and -2.57, respectively.
Consider `COc1cc2c(cc1O)C=[N+](C)CC2`, for which the composite z-score was 0.136 in experiment [1]; 0.148 in [2]; -0.0058 in experiment [3]; 0.668 in experiment [5]; -0.11 in [6]; -0.414 in [7]. Also, the composite z-score in experiment [8] was 0.137; in [9] it was -0.14; in [10], 1.35; in experiment [11], -2.1; in experiment [13], -0.0898; in [14], -0.683. The composite z-score in experiment [15] was -0.399; in [16] it was -0.15; in experiment [17] it was -0.138; in experiment [18] it was -0.436; in [19], -0.347; in experiment [20] it was -0.596. Also, the z-score in experiment [4] was 0.131 (inactive); in experiment [12] it was -0.0523.
Consider `CCc1cc2c(nc1CC)CCN(CCC(C)=NOC)C2`, for which the composite z-score in experiment [1] is 0.0885; in experiment [2], -0.112; in [3], 0.662; in [5], 0.179; in experiment [6] it was 0.344; in experiment [7], 0.961. Further, the composite z-score was 0.763 in experiment [8]; 0.755 in experiment [9]; 1.66 in experiment [10]; 0.711 in experiment [11]; 0.802 in experiment [13]; -0.47 in experiment [14]. Also, the composite z-score in experiment [15] is 0.107; in experiment [16], 0.0375; in experiment [17], -0.117; in experiment [18] it was -0.148; in experiment [19], 1; in experiment [20], -0.0978. In addition, the z-score was 0.0386 (inactive) in experiment [4] and -1.06 in experiment [12].
Consider `C=C1C=C(Br)C2(OCCCO2)[C@H]2OC12` (stereo partly specified), for which, in experiment [20], the composite z-score is -0.206.
In the case of `C[C@@H]1Cc2c(cnc3c2CN(C)CC3)CO1`, the composite z-score in [1] is 0.0529; in experiment [2], -0.228; in [3] it was -0.368; in experiment [5], 0.32; in experiment [6], -0.117; in experiment [7], 1.15. For the same compound, the composite z-score in experiment [8] was 0.336; in experiment [9] it was 0.662; in experiment [10], 1.09; in experiment [11], -1.58; in experiment [13], 0.894; in [14], -1.33. For the same compound, the composite z-score was -0.882 in experiment [15]; -0.0221 in [16]; 0.149 in experiment [17]; -0.0689 in [18]; -0.217 in experiment [19]; -0.138 in experiment [20]. The z-score in [4] is -0.377 (inactive); in experiment [12], -0.491.
In the case of `COC(=O)[C@@]1(Cc2ccccc2)[C@H]2c3cc(C(=O)N(C)C)n(C)c3C[C@H]2CN1C(=O)c1ccccc1`, the composite z-score in experiment [1] was 1.5; in experiment [2], -0.0842; in experiment [3] it was 0.836; in experiment [5], 0.358; in experiment [6], -0.214; in experiment [7], 0.0444. In addition, the composite z-score in experiment [8] was -0.443; in [9], -0.631; in experiment [10], 1.09; in [11], -1.91; in experiment [13], -0.611; in [14], 1.96. For the same compound, the composite z-score is 0.514 in [15]; -0.107 in [16]; 0.214 in [17]; 1.65 in experiment [18]; 2.25 in experiment [19]; 0.0882 in experiment [20]. The results for the z-score in [4] and in experiment [12] were -0.806 (inactive) and -1.42, respectively.
With `O=P(c1ccccc1)(c1ccccc1)N1CC2(CC2)CC(O)(c2ccccc2)C1` (stereo unspecified), the composite z-score was 0.68 in experiment [1]; 0.704 in experiment [2]; 0.969 in [3]; 0.11 in experiment [5]; -0.487 in experiment [6]; -0.48 in experiment [7]. Besides, the composite z-score in [8] was -0.672; in experiment [9], -0.673; in experiment [10], 0.72; in experiment [11] it was 1.04; in experiment [13], -1.1; in [14], 1.04. The composite z-score is 1.08 in experiment [15]; 0.435 in experiment [16]; -0.0553 in experiment [17]; 1.6 in [18]; 1.58 in [19]; 0.41 in experiment [20]. In addition, the results for the z-score in [4] and in [12] were -3.24 (inactive) and -1.06, respectively.
